# Assay results published in the supplement of paper PMC4022240.
# ± gives the standard deviation.
# T1: HaloTag-ATRX ADD domain (163-292)
# T1 chain: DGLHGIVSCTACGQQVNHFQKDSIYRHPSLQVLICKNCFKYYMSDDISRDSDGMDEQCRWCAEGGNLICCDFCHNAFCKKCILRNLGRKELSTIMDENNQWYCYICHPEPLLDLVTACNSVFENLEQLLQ
# Columns and labels:
# Assay in all cases: peptide microarray binding signal (635 nm), min-max normalized on array (fraction of array maximum); higher = stronger binding
# Conditions in all cases: peptide region: H2B 17-29
# [1] = molecular target: T1, HaloTag-ATRX ADD domain (163-292)
# Description: (§1)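 Histone 13-mer peptides were synthesized as cellulose conjugates with a C-terminal 20-atom PEG linker and printed in triplicate on nitrocellulose. The sequence given is the unmodified backbone; PTMs (Kme1/2/3, Kac, Sph/Tph, Rme/Rme2a/Rme2s, Rcit) are listed in the label and the 'peptide modifications' condition. Slides were probed at 4 °C for 1 h with biotin-labelled (HQ)5-HaloTag reader fusions (ATRX-ADD, ING2-PHD) then streptavidin-Alexa647, or with rabbit histone antibodies then anti-rabbit Alexa647. The mean 635 nm signal of the triplicate spots was scaled 0-1 between the lowest and highest values on each array.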
# [2] = molecular target: HaloTag-ING2 PHD (mouse Ing2 200-280)
# Description: as §1
# [3] = molecular target: anti-H3K4me3 antibody ab8580
# Description: as §1
# [4] = molecular target: anti-H3K9me3 antibody ab8898
# Description: as §1
# [5] = peptide modifications: H2BK23ac H2BK24ac H2BK27ac H2BK28ac, binder concentration: 1:2,000 dilution
# [6] = peptide modifications: H2BK23ac H2BK24ac H2BK27ac H2BK28ac, binder concentration: 1:10,000 dilution
# [7] = peptide modifications: H2BK20ac H2BK23ac H2BK27ac H2BK28ac, binder concentration: 1:2,000 dilution
# [8] = peptide modifications: H2BK20ac H2BK23ac H2BK27ac H2BK28ac, binder concentration: 1:10,000 dilution
# [9] = peptide modifications: H2BK20ac, binder concentration: 1:2,000 dilution
# [10] = peptide modifications: H2BK20ac, binder concentration: 1:10,000 dilution
# [11] = peptide modifications: H2BK20ac H2BK23ac, binder concentration: 1:2,000 dilution
# [12] = peptide modifications: H2BK20ac H2BK23ac, binder concentration: 1:10,000 dilution
# [13] = peptide modifications: H2BK20ac H2BK23ac H2BK27ac, binder concentration: 1:2,000 dilution
# [14] = peptide modifications: H2BK20ac H2BK23ac H2BK27ac, binder concentration: 1:10,000 dilution
binder,measurement,setting,value
AVTKAQKKDGKKR [H2B 17-29 A V T K A Q Kac Kac D G Kac Kac R],peptide microarray binding signal,"[1]; peptide modifications: H2BK23ac H2BK24ac H2BK27ac H2BK28ac, binder concentration: 50 nM",0.00486 ± 0.00032
same,peptide microarray binding signal,"[1]; peptide modifications: H2BK23ac H2BK24ac H2BK27ac H2BK28ac, binder concentration: 500 nM",0.0102 ± 0.00019
same,peptide microarray binding signal,"[2]; peptide modifications: H2BK23ac H2BK24ac H2BK27ac H2BK28ac, binder concentration: 10 nM",0.00722 ± 0.00059
same,peptide microarray binding signal,"[2]; peptide modifications: H2BK23ac H2BK24ac H2BK27ac H2BK28ac, binder concentration: 100 nM",0.0164 ± 0.00086
same,peptide microarray binding signal,[3]; [5],0.00215 ± 0.00011
same,peptide microarray binding signal,[3]; [6],0.00205 ± 0.00011
same,peptide microarray binding signal,[4]; [5],0.00101 ± 6.9e-05
same,peptide microarray binding signal,[4]; [6],0.00138 ± 1.4e-05
AVTKAQKKDGKKR [H2B 17-29 A V T Kac A Q Kac K D G Kac Kac R],peptide microarray binding signal,"[1]; peptide modifications: H2BK20ac H2BK23ac H2BK27ac H2BK28ac, binder concentration: 50 nM",0.00414 ± 0.00019
same,peptide microarray binding signal,"[1]; peptide modifications: H2BK20ac H2BK23ac H2BK27ac H2BK28ac, binder concentration: 500 nM",0.00762 ± 0.00011
same,peptide microarray binding signal,"[2]; peptide modifications: H2BK20ac H2BK23ac H2BK27ac H2BK28ac, binder concentration: 10 nM",0.00913 ± 0.00015
same,peptide microarray binding signal,"[2]; peptide modifications: H2BK20ac H2BK23ac H2BK27ac H2BK28ac, binder concentration: 100 nM",0.0159 ± 0.00082
same,peptide microarray binding signal,[3]; [7],0.00168 ± 6.8e-05
same,peptide microarray binding signal,[3]; [8],0.0024 ± 4.3e-05
same,peptide microarray binding signal,[4]; [7],0.000861 ± 5.4e-05
same,peptide microarray binding signal,[4]; [8],0.000923 ± 9.6e-06
AVTKAQKKDGKKR [H2B 17-29 A V T Kac A Q K K D G K K R],peptide microarray binding signal,"[1]; peptide modifications: H2BK20ac, binder concentration: 50 nM",0.00492 ± 0.0007
same,peptide microarray binding signal,"[1]; peptide modifications: H2BK20ac, binder concentration: 500 nM",0.00962 ± 0.0042
same,peptide microarray binding signal,"[2]; peptide modifications: H2BK20ac, binder concentration: 10 nM",0.00448 ± 0.00039
same,peptide microarray binding signal,"[2]; peptide modifications: H2BK20ac, binder concentration: 100 nM",0.00829 ± 0.0016
same,peptide microarray binding signal,[3]; [9],0.000378 ± 2.7e-05
same,peptide microarray binding signal,[3]; [10],0.0012 ± 4.3e-05
same,peptide microarray binding signal,[4]; [9],0.000483 ± 1.2e-05
same,peptide microarray binding signal,[4]; [10],0.000807 ± 2.5e-05
AVTKAQKKDGKKR [H2B 17-29 A V T Kac A Q Kac K D G K K R],peptide microarray binding signal,"[1]; peptide modifications: H2BK20ac H2BK23ac, binder concentration: 50 nM",0.00492 ± 0.00049
same,peptide microarray binding signal,"[1]; peptide modifications: H2BK20ac H2BK23ac, binder concentration: 500 nM",0.002 ± 0.0004
same,peptide microarray binding signal,"[2]; peptide modifications: H2BK20ac H2BK23ac, binder concentration: 10 nM",0.00477 ± 0.00013
same,peptide microarray binding signal,"[2]; peptide modifications: H2BK20ac H2BK23ac, binder concentration: 100 nM",0.00333 ± 0.00048
same,peptide microarray binding signal,[3]; [11],0.000321 ± 3.2e-05
same,peptide microarray binding signal,[3]; [12],0.00097 ± 7e-05
same,peptide microarray binding signal,[4]; [11],0.000408 ± 6.9e-06
same,peptide microarray binding signal,[4]; [12],0.000634 ± 1.2e-05
AVTKAQKKDGKKR [H2B 17-29 A V T Kac A Q Kac K D G Kac K R],peptide microarray binding signal,"[1]; peptide modifications: H2BK20ac H2BK23ac H2BK27ac, binder concentration: 50 nM",0.00646 ± 0.00075
same,peptide microarray binding signal,"[1]; peptide modifications: H2BK20ac H2BK23ac H2BK27ac, binder concentration: 500 nM",0.00214 ± 0.00028
same,peptide microarray binding signal,"[2]; peptide modifications: H2BK20ac H2BK23ac H2BK27ac, binder concentration: 10 nM",0.00585 ± 0.00024
same,peptide microarray binding signal,"[2]; peptide modifications: H2BK20ac H2BK23ac H2BK27ac, binder concentration: 100 nM",0.000992 ± 4.7e-05
same,peptide microarray binding signal,[3]; [13],0.000189 ± 5.4e-06
same,peptide microarray binding signal,[3]; [14],0.0016 ± 0.00014
same,peptide microarray binding signal,[4]; [13],0.000664 ± 5.2e-05
same,peptide microarray binding signal,[4]; [14],0.001211 ± 1.2e-05
